{"source": "PubChem BioAssay AID493168", "about": "(National Center for Advancing Translational Sciences (NCATS), 2011)", "note": "Results filed as inconclusive are left out. Active and inactive are the calls of the source. The call rests on the fitted dose curve; in most records, active means well fitted inhibition curve with a large enough effect; inconclusive means small, poorly fitted or top-dose-only effect, or effect the other way; inactive means flat fitted curve, though single readings scatter."}
{"target": "Ubiquitin carboxyl-terminal hydrolase 2 (Homo sapiens) (UniProt O75604)", "sequence (O75604 whole entry, looked up)": "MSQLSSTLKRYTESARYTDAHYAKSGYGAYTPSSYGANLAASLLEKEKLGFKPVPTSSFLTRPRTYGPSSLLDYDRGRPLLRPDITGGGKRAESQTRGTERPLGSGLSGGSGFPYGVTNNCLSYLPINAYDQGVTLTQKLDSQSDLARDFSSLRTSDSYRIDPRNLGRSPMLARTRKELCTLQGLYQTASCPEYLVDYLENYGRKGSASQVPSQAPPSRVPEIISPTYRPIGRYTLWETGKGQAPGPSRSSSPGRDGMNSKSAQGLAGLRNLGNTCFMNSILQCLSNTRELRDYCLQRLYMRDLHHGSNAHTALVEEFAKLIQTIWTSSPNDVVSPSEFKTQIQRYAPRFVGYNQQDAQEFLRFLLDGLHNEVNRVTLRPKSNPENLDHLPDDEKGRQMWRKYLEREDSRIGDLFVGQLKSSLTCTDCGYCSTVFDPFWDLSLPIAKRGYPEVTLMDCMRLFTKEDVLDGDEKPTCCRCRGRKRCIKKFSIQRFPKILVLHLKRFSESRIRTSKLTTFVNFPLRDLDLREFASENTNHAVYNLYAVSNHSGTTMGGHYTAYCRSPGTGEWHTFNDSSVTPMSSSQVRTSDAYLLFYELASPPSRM", "test": "Confirmation Assay for Inhibitors of Ubiquitin-specific Protease USP2a Using CHOP2 as the Reporter; further: nearly all actives have a fitted effect of over 55% in size; further: potency means the concentration at half of the fitted maximal effect;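 on activity change, negative = inhibition: plate controls were DMSO wells for no effect and full inhibition by NEM control for full effect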", "details": "USP2 core, Ub-CHOP2 coupled reporter fluorescence; series mostly up to 38.3 µM; activity change, negative = inhibition: at the top concentration", "procedure,_shortened": "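USP2 core (10 nM final) was preincubated with compound for 30 min at RT in Tris-HCl pH 8.0, CaCl2, beta-mercaptoethanol, CHAPS. Ub-CHOP2 and reporter substrate (25 nM final each) were added, and fluorescence (Ex 485/Em 531 nm) was read after 60 min.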"}
{"compound": "CC1(C)CC(=O)C2=C(C1)Oc1ncn(CCCO)c(=N)c1C2c1ccccc1", "note": "(stereo not drawn)", "activity change, negative = inhibition": "-1.72% (inactive)"}
{"compound": "Cc1nc(NC(C)C)c2cnn(CCc3ccccc3)c2n1", "activity change, negative = inhibition": "-3.81% (inactive)"}
{"compound": "COc1ccc2cc(CN(C(=O)Nc3ccccc3)C3CCCC3)c(=O)[nH]c2c1", "activity change, negative = inhibition": "-2.43% (inactive)"}
{"compound": "O=C(CCS(=O)(=O)c1ccc(Br)s1)NC1CCCC1", "activity change, negative = inhibition": "-2.3% (inactive)"}
{"compound": "O=C(NCCOC(=O)c1ccccc1C(=O)OCCNC(=O)c1cccnc1)c1cccnc1", "activity change, negative = inhibition": "-4% (inactive)"}
{"compound": "CC(C)C(=O)Nc1ccc(C(=O)N2CCCCCC2)cc1", "activity change, negative = inhibition": "-1.8% (inactive)"}
{"compound": "CSCCC(NC(=O)c1cc(C(C)(C)C)oc1C)C(=O)O", "note": "(stereo not drawn)", "activity change, negative = inhibition": "-0.12% (inactive)"}
{"compound": "CCOc1ccc(CCn2c(-c3ccco3)nc3ccccc3c2=O)cc1OCC", "activity change, negative = inhibition": "2.36% (inactive)"}
{"compound": "CCOc1ccc(C(=O)c2ccc(OCC)c(N)c2)cc1N", "activity change, negative = inhibition": "-1.17% (inactive)"}
{"compound": "COc1ccc(C(=O)C[N+]2(C)CCOCC2)cc1", "activity change, negative = inhibition": "2.16% (inactive)"}
{"compound": "Nc1c(C(=O)NC2CC2)sc2nc3c(c(-c4ccco4)c12)CC/C3=C/c1ccco1", "Potency": "7.36 µM (active)"}
{"compound": "COC(=O)c1c(N2C(=O)CCC2=O)sc2c1CCCC2", "activity change, negative = inhibition": "-2.43% (inactive)"}
{"compound": "COc1ccc(OC)c(NC(=O)CSc2nc(O)cc(=O)n2CC(C)C)c1", "activity change, negative = inhibition": "1.08% (inactive)"}
{"compound": "O=C(Nc1cccc(-c2nn[nH]n2)c1)c1ccc(Br)s1", "Potency": "5.21 µM (active)"}
{"compound": "Cc1cc(/C=C2\\C(=N)N3N=C(c4ccco4)SC3=NC2=O)c(C)n1Cc1ccccc1", "Potency": "16.5 µM (active)"}
{"compound": "O=C1CC(c2ccc(Cl)cc2)SC(N(c2ccccc2)c2ccccc2)=N1", "note": "(stereo not drawn)", "activity change, negative = inhibition": "-2.06% (inactive)"}
{"compound": "O=S(=O)(c1ccccc1)N(CC1CO1)c1cc(Cl)ccc1Cl", "note": "(stereo not drawn)", "activity change, negative = inhibition": "-2.76% (inactive)"}
{"compound": "CC(C(=O)Nc1ccc(C(=O)O)c(O)c1)N1C(=O)/C(=C\\c2ccco2)SC1=S", "note": "(stereo not drawn)", "Potency": "16.5 µM (active)"}
